“And” between values parts separate entries of the source, which are not always exact repeats. Identical values can stand only once. Results filed as inconclusive are left out. Unmarked numbers belong to inactive results. The source made the active and inactive calls. Calls follow the shape of the dose curve; as a rule, active = well fitted curve in the direction sought with a large enough effect; inconclusive = small, poorly fitted or top-dose-only effect, or another doubt; inactive = no such curve, though single readings can be large; an effect the other way counts as inactive or inconclusive.
Assays:
[1] = Primary qHTS for inhibitors of nuclear receptor binding SET domain protein 2 (NSD2) in an isogenic RCH-ACV NSD2 p.E1099K mutant (9B) (AID 1645876)
[2] = Primary qHTS for inhibitors of nuclear receptor binding SET domain protein 2 (NSD2) in an RCH-ACV wild type WT cells (2C) (AID 1645877)
% is scaled to controls: 0 for no effect and ±100 for the full control effect; potency is read from the fitted curve at half-maximal effect.
Also: nearly all actives have a fitted effect of over 70% in size.

With C=C1C(=O)OC2/C=C(\COC(C)=O)CC/C=C(\C=O)CC(OC(=O)CC(C)C)C12 (stereo unspecified) the Potency [1] was 2.24 µM (active) and the Potency [2] was 1.59 µM (active).
With COc1ccncc1C(=O)NC(=O)Nc1ccc(-c2ccccc2)c(C(F)(F)F)c1 the Potency [1] was “inactive” and the Potency [2] was “inactive”.
In the case of O=S(=O)(c1ccccc1)N(CC(F)(F)F)c1ccc(C(O)(C(F)(F)F)C(F)(F)F)cc1, the Potency [1] is reported as 23 µM (active) and the Potency [2] is reported as 23 µM (active).
In the case of C/C=C(\C)C(=O)OC1C[C@@]2(COC(C)=O)O[C@H]2/C=C\[C@@]2(C)O[C@@H]2[C@H]2OC(=O)C(COC(C)=O)=C12 (stereo partly specified), the Potency [1] is reported as 8.93 µM (active) and the Potency [2] is reported as 5.63 µM (active).
With C/C1=C\CCC2=CC(OC2=O)C(C)(C)/C=C/C1=O (stereo unspecified) the Potency [1] was 6.49 µM (active) and the Potency [2] was 2.9 µM (active).
With C=C1C(=O)O[C@@H]2[C@H]1CC(=O)[C@H](C)[C@@](O)(C(=O)/C=C/C)[C@H]2OC(=O)C(C)CC (stereo partly specified) the Potency [1] was 1.27 µM (active) and the Potency [2] was 0.45 µM (active).
For OC[C@H]1O[C@@H](OC/C=C/c2ccc(O)cc2)[C@H](O)[C@@H](O)[C@@H]1O, the Potency [1] was “inactive” and the Potency [2] was “inactive”.
For CC(C)(F)CC(NC(c1ccc(-c2ccc(S(C)(=O)=O)cc2)cc1)C(F)(F)F)C(=O)NC1(C#N)CC1 (stereo unspecified), the Potency [1] was “inactive” and the Potency [2] was “inactive”.
In the case of CC(O)(C(=O)O)C1CCC2(C)C1CCC1(C)C2CCC2C3(C)CCC(O)C(C)(COC4OC(CO)C(O)C(O)C4O)C3CCC21C (stereo unspecified), the Potency [1] is reported as “inactive” and the Potency [2] is reported as “inactive”.
In the case of COC(=O)N1CC2(CC2)C[C@H](C(=O)NO)[C@H]1C(=O)N1CCN(c2ccccc2)CC1, the Potency [1] is reported as “inactive” and the Potency [2] is reported as “inactive”.
With O=C1Nc2ccccc2-c2nc3ccccc3c(=O)n2-c2c(O)cccc21 the Potency [1] was “inactive” and the Potency [2] was “inactive”.
With Nc1ncnc2c1nc(Cl)n2C1OC2COP(=O)(O)OC2C1O (stereo unspecified) the Potency [1] was 2.05 µM (active) and the Potency [2] was 2.9 µM (active).
For CC(C)(C)C1CCN(C(=O)n2ncc(C(O)(c3ccccc3)c3ccccc3)n2)CC1, the Potency [1] was 20.5 µM (active) and the Potency [2] was 11.5 µM (active).
With CS(=O)(=O)Nc1cc2occ(NC=O)c(=O)c2cc1Oc1ccccc1 the Potency [1] was “inactive” and the Potency [2] was “inactive”.
In the case of C=C1C(=O)O[C@@H]2C[C@H](C)[C@@H]3CC(=O)C(C)=C3C[C@H]12, the Potency [1] is reported as 4.59 µM (active) and the Potency [2] is reported as 2.58 µM (active).
In the case of NC(=O)c1cnc(N[C@@H]2CCCC[C@@H]2N)nc1Nc1cccc(-n2nccn2)c1, the Potency [1] is reported as 1.32 µM (active) and the Potency [2] is reported as 1.32 µM (active).
With C=C(C=O)[C@]1(O)C[C@@]2(C)C(=CC1=O)C=C[C@H](OC(=O)/C=C/C=C/[C@H](C)CC)[C@@H]2C the Potency [1] was 3.17 µM (active) and the Potency [2] was 1.59 µM (active).
For CC(C)C[C@@H]1NC(=O)[C@@H]2C[C@@]34C[C@@H]5[C@@]6(C)CCCC(C)(C)C6CC[C@@]5(C)N(c5ccccc53)[C@H]4N2C1=O (stereo partly specified), the Potency [1] was 3.55 µM (active) and the Potency [2] was 3.99 µM (active).
With C/C1=C/CCC2=CC(OC2=O)C(C)(C)/C=C/C1=O (stereo unspecified) the Potency [1] was 0.578 µM (active) and the Potency [2] was 0.459 µM (active).
With CN1c2c(nc(N)[nH]c2=O)NC[C@@H]1CNc1ccc(C(=O)N[C@@H](CCC(=O)O)C(=O)O)cc1 the Potency [1] was “inactive” and the Potency [2] was “inactive”.
Compound CC1(C)CCC2(C(=O)OC3OC(COC4OC(CO)C(O)C(O)C4O)C(O)C(O)C3O)CCC3(C)C(=CCC4C5(C)CCC(OC6OCC(O)C(O)C6O)C(C)(C)C5CCC43C)C2C1O (stereo unspecified) has an activity change, negative = viability loss [1] of -12.3% [at 9.23 µM] and an activity change, negative = cell killing [2] of -18.7% [at 9.23 µM].
For CC(=O)O[C@]1(C(C)=O)CC[C@H]2[C@@H]3CCC4=CC(=O)CCC4=C3[C@@H](c3ccc(N(C)C)cc3)C[C@@]21C, the Potency [1] was 23 µM (active) and the Potency [2] was 23 µM (active).
In the case of CC#CCn1c(N2CCCC(N)C2)nc2c1c(=O)n(Cc1nc(C)c3ccccc3n1)c(=O)n2C (stereo unspecified), the Potency [1] is reported as “inactive” and the Potency [2] is reported as “inactive”.
For CC(=O)O[C@H]1CC2C(COC(=O)CC(C)C)=CO[C@@H](OC(=O)CC(C)C)C2[C@]12CO2 (stereo partly specified), the Potency [1] was 7.96 µM (active) and the Potency [2] was 3.55 µM (active).
In the case of COc1ccc(CCc2nc3cc(-c4c(C)noc4C)ccc3n2CC(C)N2CCOCC2)cc1Cl (stereo unspecified), the Potency [1] is reported as 2.3 µM (active) and the Potency [2] is reported as 2.58 µM (active).
With COc1ccc(C2Oc3c(OC)cc(CCCO)cc3C2COC2OC(CO)C(O)C(O)C2O)cc1OC (stereo unspecified) the Potency [1] was “inactive” and the Potency [2] was “inactive”.
With COc1c(C)cnc(Cn2cc(C#CCC(C)(C)O)c3c(Cl)nc(N)nc32)c1C the Potency [1] was 0.129 µM (active) and the Potency [2] was 0.145 µM (active).
For C[C@H]1CC[C@@]2(OC1)O[C@H]1CC3[C@@H]4CC[C@@H]5C[C@@H](O[C@@H]6O[C@H](CO)[C@@H](O[C@@H]7O[C@@H](C)[C@H](O)[C@@H](O)[C@H]7O)[C@H](O)[C@H]6O[C@@H]6O[C@H](CO)[C@@H](O)[C@H](O)[C@H]6O)CC[C@]5(C)C4CC[C@]3(C)[C@H]1[C@@H]2C (stereo partly specified), the Potency [1] was 3.88 µM (active) and the Potency [2] was 3.88 µM (active).
With C=C1CC2OC(=O)C(COC)C2C(OC(=O)/C(C)=C\C)CC2(C)OC1=CC2=O (stereo unspecified) the Potency [1] was 3.58 µM (active) and the Potency [2] was 2.26 µM (active).
For Cc1sc2c(c1C)C(c1ccc(Cl)cc1)=N[C@@H](CC(=O)Nc1ccc(OCCOCCOCCOCCNc3cccc4c3C(=O)N(C3CCC(=O)NC3=O)C4=O)cc1)c1nnc(C)n1-2 (stereo partly specified), the Potency [1] was 4 nM (active) and 10.5 nM (active) and the Potency [2] was 3.2 nM (active) and 14.8 nM (active).
For Cc1[nH]c2ccc(F)cc2c1-c1nc2c3cccnc3c3ncccc3c2[nH]1, the Potency [1] was 1.21 µM (active) and the Potency [2] was 1.08 µM (active).
In the case of O=S(=O)(NCc1ccccn1)c1ccc(Br)c2ccccc12, the Potency [1] is reported as “inactive” and the Potency [2] is reported as “inactive”.
For NC(=O)CCCSc1nc(N)nc(-c2c(Cl)cc3c4c(cccc24)COC3)n1, the Potency [1] was 0.183 µM (active) and the Potency [2] was 0.23 µM (active).
In the case of CC(NC(=O)Cc1cc(F)cc(F)c1)C(=O)NC1C(=O)N(C)c2ccccc2-c2ccccc21 (stereo unspecified), the Potency [1] is reported as 2.58 µM (active) and the Potency [2] is reported as 3.25 µM (active).
With CC(/C=C/C(=O)NO)=C\[C@@H](C)C(=O)c1ccc(N(C)C)cc1 the Potency [1] was 183 nM (active) and 1.05 µM (active) and the Potency [2] was 183 nM (active) and 934 nM (active).
In the case of C=C1C(=O)O[C@@H]2C[C@@]3(C)CCCC(=C)[C@]3(O)C[C@H]12, the Potency [1] is reported as 8.17 µM (active) and the Potency [2] is reported as 6.49 µM (active).
For CCC/C=C\C=C/CCc1cc(O)c([C@@H]2O[C@H](CO)[C@@H](O)[C@H](O)[C@H]2O)c(O)c1C(=O)OC, the Potency [1] was “inactive” and the Potency [2] was “inactive”.
For CCN(Cc1cc(Nc2nc(C)cn3c(-c4cn[nH]c4)cnc23)sn1)C(C)(C)CO, the Potency [1] was 0.0092 µM (active) and the Potency [2] was 0.0082 µM (active).
In the case of COc1cc(-n2cnc3cc(-c4ccc(Cl)cc4)sc3c2=O)ccc1OCCN1CCCC1, the Potency [1] is reported as 7.28 µM (active) and the Potency [2] is reported as 5.78 µM (active).
With C=C1CO[C@@]2(O[C@H]3CC4C5CC=C6C[C@@H](O)C[C@@H](O[C@@H]7OC[C@H](O)[C@H](O[C@@H]8OC[C@@H](O)[C@H](O)[C@H]8O)[C@H]7O[C@@H]7O[C@@H](C)[C@H](OC(C)=O)[C@@H](OC(C)=O)[C@H]7OC(C)=O)[C@]6(C)C5CC[C@]4(C)[C@@H]3[C@@H]2C)[C@@H](O)[C@H]1OC1OC(C)C(O)C(O)C1O (stereo partly specified) the Potency [1] was 2.18 µM (active) and the Potency [2] was 2.18 µM (active).
For C=C(NC(=O)C(=C)NC(=O)c1csc(C2=NC3c4csc(n4)C4NC(=O)c5csc(n5)C(C(C)(O)C(C)O)NC(=O)C5CSC(=N5)/C(=C/C)NC(=O)C(C(C)O)NC(=O)c5csc(n5)C3(CC2)NC(=O)C(C)NC(=O)C(=C)NC(=O)C(C)NC(=O)C(C(C)CC)NC2C=Cc3c(C(C)O)cc(nc3C2O)C(=O)OC4C)n1)C(N)=O (stereo unspecified), the Potency [1] was 2.3 µM (active) and the Potency [2] was 0.916 µM (active).
In the case of CO[C@@H]1CC(OC2CCC3(C)C(CCC45CCC(C6=CC(=O)OC6)C(C)(CCC43)C5=O)C2)O[C@H](C)[C@@H]1O[C@@H]1O[C@H](CO[C@@H]2O[C@H](CO)[C@@H](O)[C@H](O)[C@H]2O)[C@@H](O)[C@H](O)[C@H]1O (stereo partly specified), the Potency [1] is reported as 1.73 µM (active) and the Potency [2] is reported as 3.46 µM (active).
With Cc1ccc(NC(=O)c2ccc(CN3CCNCC3)cc2)cc1Nc1nccc(-c2cccnc2)n1 the Potency [1] was 16.3 µM (active) and 14.8 µM (active) and the Potency [2] was 18.3 µM (active) and 14.8 µM (active).
For COc1ccc(-c2ccccc2)cc1NS(=O)(=O)c1cc(Cl)cc(Cl)c1O, the Potency [1] was “inactive” and the Potency [2] was “inactive”.
In the case of CC(C)(C)NC(=O)[C@H]1CC[C@H]2[C@@H]3CC[C@H]4NC(=O)CC[C@]4(C)[C@H]3CC[C@]12C, the Potency [1] is reported as “inactive” and the Potency [2] is reported as “inactive”.
With C=C1C(=O)OC2/C=C(\COC(C)=O)CC/C=C(\C=O)CC(OC(=O)C(C)CC)C12 (stereo unspecified) the Potency [1] was 3.17 µM (active) and the Potency [2] was 2 µM (active).
With CN1CCc2cc3c(cc2C(=O)Cc2cc4c(cc2C1)OCO4)OCO3 the Potency [1] was “inactive” and the Potency [2] was “inactive”.
For COC(=O)CC[C@@H](C)C1CCC2C3CCC4C[C@H](OC(C)=O)CCC4(C)C3C[C@H](O)C21C (stereo partly specified), the Potency [1] was “inactive” and the Potency [2] was “inactive”.
For COc1cc(NC(=O)c2cccc(-n3cc(NC(=O)Nc4cccc(C)c4)cn3)c2)cc(OC)c1OC, the Potency [1] was 8.17 µM (active) and the Potency [2] was 9.16 µM (active).
In the case of CC1(C)C2CCC(CO[C@@H]3O[C@H](CO[C@@H]4OC[C@](O)(CO)[C@H]4O)[C@@H](O)[C@H](O)[C@H]3O)C1C2 (stereo partly specified), the Potency [1] is reported as “inactive” and the Potency [2] is reported as “inactive”.
In the case of COc1ccc2[nH]c(=O)c3c(c2c1)OC(C)(C)C=C3, the Potency [1] is reported as 14.5 µM (active) and the Potency [2] is reported as 14.5 µM (active).
For C=C1C(=O)O[C@H]2/C=C(/C)[C@@H](OC(C)=O)C/C=C(\C)C[C@@H](OC(=O)/C(=C/C)COC(=O)/C(=C/C)CO)[C@@H]12, the Potency [1] was 1.78 µM (active) and the Potency [2] was 1.12 µM (active).
With CC(C)C[C@@H](N)C(=O)N[C@H]1C(=O)N[C@@H](CC(N)=O)C(=O)N[C@H]2C(=O)N[C@H]3C(=O)N[C@H](C(=O)N[C@H](C(=O)O)c4cc(O)cc(O)c4-c4cc3ccc4O)[C@H](O)c3ccc(c(Cl)c3)Oc3cc2cc(c3O[C@@H]2O[C@H](CO)[C@@H](O)[C@H](O)[C@H]2O[C@H]2C[C@](C)(N)[C@H](O)[C@H](C)O2)Oc2ccc(cc2Cl)[C@H]1O the Potency [1] was “inactive” and the Potency [2] was “inactive”.

From PubChem BioAssay (NCATS)
